Measurements: PubChem BioAssay
The source made the active and inactive calls. Unless noted, the rule behind the calls is not given here.

Tests used:
[1] = anti-His antibody binders, primary screen, artefact control for SMM control protein annotation, biochemical, small-molecule microarray, 635 nm fluorescence (AID 1128); conditions: anti-His Alexa647 antibody binding, higher = more signal;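 note: score merges feature fluorescence with signal-to-noise for each printed compound spot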
[2] = tested on: Human papillomavirus type 1a E7 protein (residues 1-88); assay: HPV1a E7 small-molecule binders, primary screen, biochemical, small-molecule microarray, residues 1-88, 635 nm (AID 1129); conditions: small-molecule microarray binding, fluorescence 635 nm; higher = more signal
[3] = molecular target: Focal adhesion kinase 1 (Homo sapiens) (UniProt Q05397); assay: small-molecule microarray binders of FAK, primary screen, biochemical, 635/667 nm fluorescence, BSA, DTT (AID 1130); conditions: PTK2 binding, 635 nm fluorescence, higher = more signal;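 note: composite of spot emission at 667 nm and signal to noise over triplicate slides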
[4] = tested on: Fibrinogen (Alexa647-labelled); assay: fibrinogen binders on compound microarrays, profiling panel, artefact control for SMM control-protein annotation, biochemical, small-molecule microarray, 635/667 nm fluorescence (AID 1131); conditions: fibrinogen-A647 binding fluorescence, higher = more signal;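 note: z-score merges 667 nm fluorescence with per-spot signal-to-noise over triplicate slides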
[5] = molecular target: Follistatin (Homo sapiens) (UniProt P19883); assay: follistatin binders on small-molecule microarrays, primary screen, biochemical, small-molecule microarray, 635/667 nm fluorescence (AID 1132); conditions: FST binding, 635 nm fluorescence, higher = more signal
[6] = molecular target: Fibroblast growth factor 2 (Homo sapiens) (UniProt P09038); assay: FGF2 binders on small-molecule microarrays, primary screen, biochemical, small-molecule microarray, 635/667 nm fluorescence (AID 1133); conditions: small-molecule microarray binding, FGF2, fluorescence 635/667; higher = more signal
[7] = mitochondrial membrane potential change in A549 cells, profiling panel, cell-based, JC-1 fluorescence, basal, 24 h, 100 nL (AID 1138); conditions: higher = more signal;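 note: A549 lung adenocarcinoma cells under basal conditions with no added stimulus; test concentration not given here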
Lefty1 = Lefty1 binders on small-molecule microarrays, primary screen, biochemical, small-molecule microarray, 635/667 nm fluorescence (AID 1139); conditions: small-molecule microarray binding, fluorescence 635/667; higher = more signal
[8] = tested on: wheat germ agglutinin (Triticum aestivum), Alexa647-labelled; assay: wheat germ agglutinin binders on compound microarrays, profiling panel, artefact control for SMM control-protein annotation, biochemical, small-molecule microarray, 635/667 nm fluorescence (AID 1140); conditions: WGA-A647 binding, 635 nm fluorescence, higher = more signal;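 note: score merges 667 nm feature emission with signal to noise over triplicate slides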
[9] = molecular target: Luciferin 4-monooxygenase (Photinus pyralis) (UniProt P08659); assay: firefly luciferase enzyme inhibitors, primary screen, biochemical, luminescence, purified enzyme, 2006 set (AID 1141); conditions: SteadyGlo luminescence, 30 min, higher = more signal, called active from +8 up or from −8 down;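 note: cell-free assay with purified firefly luciferase at 100 ng per well in PBS; test concentration not given here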
[10] = tested on: Wnt5a (protein binding on small-molecule microarray); assay: Wnt5a binders on small-molecule microarray, primary screen, biophysical, 635/667 nm fluorescence (AID 1142); conditions: 635 nm fluorescence, higher = more signal;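 note: fluorescence read at 667 nm with signal to noise per printed feature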
[11] = cell viability in Huh7 cells, primary screen, cytotoxicity control for HCV replication inhibitor project, CellTiter-Glo luminescence, basal, 48 h (AID 1143); conditions: Huh7 HCV replicon, higher = more signal, called active from +8 up or from −8 down;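 note: Huh7 hepatoma cells carrying a hepatitis C replication reporter with no stimulus; test concentration not given here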
[12] = P. aeruginosa biofilm formation inhibitors, primary screen, PAO1 strain, BacTiter-Glo luminescence, LB-PBS (AID 1144); conditions: 12 h, higher = more signal
[13] = CREB reporter modulators without forskolin, primary screen, cell-based, PC12, CRE-LacZ reporter, unstimulated (AID 1145); conditions: no forskolin, luminescence, 4.5 h, higher = more signal, called active from +8 up or from −8 down
[14] = CREB reporter modulators under forskolin, primary screen, cell-based, PC12, CRE-LacZ reporter, forskolin-stimulated (AID 1146); conditions: luminescence, 4.5 h, higher = more signal, called active from +8 up or from −8 down;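 note: PC12 cells with 6xCRE LacZ reporter stimulated by forskolin 10 µM; beta-galactosidase reporter signal reflecting CREB driven transcription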
[15] = molecular target: Streptavidin (Streptomyces avidinii) (UniProt P22629); assay: streptavidin binders on small-molecule microarray, primary screen, artefact control for SMM compound annotation, biophysical, 635/667 nm fluorescence (AID 1147); conditions: streptavidin binding, higher = more signal;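 note: signal reflects streptavidin binding to arrayed compounds as a control protein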
[16] = small-molecule binders of probe aInhba, primary screen, biochemical, small-molecule microarray, 635/667 nm fluorescence (AID 1148); conditions: higher = more signal;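 note: score merges 667nm spot fluorescence with signal-to-noise for antibody binding to printed compounds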
Torsin-1A (Homo sapiens) [17] = molecular target: Torsin-1A (Homo sapiens) (UniProt O14656); assay: torsin A binders from cell lysate, primary screen, small-molecule microarray, wild-type, 635/667 nm (AID 1149); conditions: COS7 hTOR1A-WT lysate, 635 nm fluorescence, higher = more signal
Torsin-1A (Homo sapiens) [18] = molecular target: Torsin-1A (Homo sapiens) (UniProt O14656); assay: small-molecule binders of mutant TOR1A in lysate, primary screen, cell lysate, small-molecule microarray, COS7 lysate, 635/667 nm fluorescence (AID 1150); conditions: COS7 hTOR1A mutant lysate, 635 nm fluorescence, higher = more signal;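 note: score pools 667 nm emission and signal to noise measuring lysate protein binding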
[19] = tested on: Sonic hedgehog protein (Shh); assay: small-molecule binders of Shh protein, primary screen, biochemical, small-molecule microarray, 635/667 nm fluorescence (AID 1151); conditions: small-molecule microarray binding, 635 nm fluorescence; higher = more signal;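 note: Shh protein binding to compounds spotted on small-molecule microarray slides; score combines spot fluorescence intensity with signal-to-noise across triplicate slides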

Sequence of Focal adhesion kinase 1 (Homo sapiens) (Q05397 whole entry, looked up): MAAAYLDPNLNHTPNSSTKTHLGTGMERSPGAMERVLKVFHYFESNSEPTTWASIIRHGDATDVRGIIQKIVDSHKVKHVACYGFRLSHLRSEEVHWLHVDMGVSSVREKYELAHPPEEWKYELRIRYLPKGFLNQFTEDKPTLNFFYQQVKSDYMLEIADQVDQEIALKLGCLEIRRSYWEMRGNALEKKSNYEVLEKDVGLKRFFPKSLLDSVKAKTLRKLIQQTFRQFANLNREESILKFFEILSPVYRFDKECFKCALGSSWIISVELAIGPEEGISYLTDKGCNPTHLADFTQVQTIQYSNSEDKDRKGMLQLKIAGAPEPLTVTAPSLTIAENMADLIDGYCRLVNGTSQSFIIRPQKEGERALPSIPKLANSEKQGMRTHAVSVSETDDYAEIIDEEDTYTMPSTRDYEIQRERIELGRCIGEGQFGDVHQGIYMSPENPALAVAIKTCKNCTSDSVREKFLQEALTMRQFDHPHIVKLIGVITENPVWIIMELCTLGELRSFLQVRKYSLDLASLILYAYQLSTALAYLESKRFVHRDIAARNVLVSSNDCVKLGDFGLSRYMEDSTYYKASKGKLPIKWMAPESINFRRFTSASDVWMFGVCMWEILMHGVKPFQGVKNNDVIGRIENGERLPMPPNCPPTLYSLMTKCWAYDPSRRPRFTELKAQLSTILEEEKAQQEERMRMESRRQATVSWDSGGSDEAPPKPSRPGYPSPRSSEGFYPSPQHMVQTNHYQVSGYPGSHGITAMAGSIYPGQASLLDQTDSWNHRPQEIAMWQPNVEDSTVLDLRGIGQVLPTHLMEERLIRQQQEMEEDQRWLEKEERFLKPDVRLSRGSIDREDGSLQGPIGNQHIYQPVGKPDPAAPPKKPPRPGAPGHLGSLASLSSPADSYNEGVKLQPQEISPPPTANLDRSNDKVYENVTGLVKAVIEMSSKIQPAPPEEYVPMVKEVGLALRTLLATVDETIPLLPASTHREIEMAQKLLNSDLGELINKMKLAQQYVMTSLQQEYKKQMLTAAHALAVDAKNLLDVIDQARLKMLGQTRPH
Sequence of Streptavidin (Streptomyces avidinii) (P22629 whole entry, looked up): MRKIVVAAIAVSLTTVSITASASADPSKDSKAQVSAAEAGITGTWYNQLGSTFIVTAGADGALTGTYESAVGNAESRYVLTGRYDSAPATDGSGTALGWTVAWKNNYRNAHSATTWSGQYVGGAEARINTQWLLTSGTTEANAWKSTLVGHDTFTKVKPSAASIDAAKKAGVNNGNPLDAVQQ
Sequence of Follistatin (Homo sapiens) (P19883 whole entry, looked up): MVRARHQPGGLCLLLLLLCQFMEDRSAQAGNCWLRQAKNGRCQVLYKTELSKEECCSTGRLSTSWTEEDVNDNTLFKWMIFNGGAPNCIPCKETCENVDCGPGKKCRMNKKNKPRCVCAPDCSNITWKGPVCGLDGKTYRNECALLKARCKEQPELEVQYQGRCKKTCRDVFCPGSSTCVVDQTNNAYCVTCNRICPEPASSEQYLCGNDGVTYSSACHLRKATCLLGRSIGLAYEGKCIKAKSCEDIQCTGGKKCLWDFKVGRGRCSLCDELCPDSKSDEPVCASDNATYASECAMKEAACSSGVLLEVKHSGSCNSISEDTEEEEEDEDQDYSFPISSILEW
Sequence of Luciferin 4-monooxygenase (Photinus pyralis) (P08659 whole entry, looked up): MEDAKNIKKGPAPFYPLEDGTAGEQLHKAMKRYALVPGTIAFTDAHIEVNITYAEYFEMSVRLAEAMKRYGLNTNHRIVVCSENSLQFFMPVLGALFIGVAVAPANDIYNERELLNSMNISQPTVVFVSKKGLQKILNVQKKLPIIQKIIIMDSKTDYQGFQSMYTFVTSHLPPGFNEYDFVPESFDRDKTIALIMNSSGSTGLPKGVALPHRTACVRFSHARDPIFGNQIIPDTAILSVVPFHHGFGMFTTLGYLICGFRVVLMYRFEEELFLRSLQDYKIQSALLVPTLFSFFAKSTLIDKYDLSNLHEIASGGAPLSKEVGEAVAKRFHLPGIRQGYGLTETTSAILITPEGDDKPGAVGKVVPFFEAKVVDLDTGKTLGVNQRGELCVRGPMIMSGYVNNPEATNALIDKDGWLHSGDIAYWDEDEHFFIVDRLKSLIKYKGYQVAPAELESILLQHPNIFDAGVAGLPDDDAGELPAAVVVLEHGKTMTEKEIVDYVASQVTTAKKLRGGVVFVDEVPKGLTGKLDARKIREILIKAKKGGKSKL
Sequence of Fibroblast growth factor 2 (Homo sapiens) (P09038 whole entry, looked up): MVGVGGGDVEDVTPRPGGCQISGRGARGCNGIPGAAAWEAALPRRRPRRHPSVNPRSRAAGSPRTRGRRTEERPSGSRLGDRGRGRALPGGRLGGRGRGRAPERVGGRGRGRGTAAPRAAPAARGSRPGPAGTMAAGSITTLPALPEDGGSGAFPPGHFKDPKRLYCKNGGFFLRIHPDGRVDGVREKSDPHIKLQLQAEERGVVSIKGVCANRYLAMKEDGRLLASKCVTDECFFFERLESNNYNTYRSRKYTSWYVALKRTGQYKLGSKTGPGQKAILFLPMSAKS
Sequence of Torsin-1A (Homo sapiens) (O14656 whole entry, looked up): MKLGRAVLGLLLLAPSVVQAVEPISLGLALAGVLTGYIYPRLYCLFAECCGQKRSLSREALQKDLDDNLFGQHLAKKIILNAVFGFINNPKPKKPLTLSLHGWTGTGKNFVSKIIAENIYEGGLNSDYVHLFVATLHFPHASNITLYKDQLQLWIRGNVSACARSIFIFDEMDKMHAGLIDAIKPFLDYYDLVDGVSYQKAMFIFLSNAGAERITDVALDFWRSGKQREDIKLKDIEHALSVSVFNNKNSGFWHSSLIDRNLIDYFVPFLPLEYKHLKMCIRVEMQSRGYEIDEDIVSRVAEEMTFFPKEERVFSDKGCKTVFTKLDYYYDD

Structure (SMILES) | composite z-score [1] | composite z-score [2] | composite z-score [3] | composite z-score [4] | composite z-score [5] | composite z-score [6] | z-score [7] | composite z-score (Lefty1) | composite z-score [8] | z-score [9] | composite z-score [10] | z-score [11] | z-score [12] | z-score [13] | z-score [14] | composite z-score [15] | composite z-score [16] | composite z-score (Torsin-1A (Homo sapiens) [17]) | composite z-score (Torsin-1A (Homo sapiens) [18]) | composite z-score [19]
NC(=O)NCC#Cc1ccc2c(c1)[C@]1(C(=O)N2)[C@H](c2ccc(OCCO)cc2)N2[C@H](c3ccccc3)[C@H](c3ccccc3)OC(=O)[C@H]2[C@@H]1C(=O)N1CCN(c2ncccn2)CC1 | -0.192 | 0.973 | 0.0718 | 0.879 | 1.34 | 0.502 | -1.1 | 1.08 | 0.444 | -1.33 (inactive) | 0.132 | 0.342 (inactive) | -0.724 (inactive) | -0.491 (inactive) | -0.301 (inactive) | -0.373 | 0.15 | 0.539 | 0.673 | 1.5
C[C@]12C(=O)N(CCCCCO)[C@@H]3C(=O)N(c4ccc(Cl)cc4)CC=CC31O[C@@H]1/C=C\CCCOC(=O)C12 (stereo not given in full) | -0.39 | -0.711 | -0.83 | -1.47 | -0.271 | -1.27 | 0.428 | -0.431 | -1.31 | -0.576 (inactive) | -0.937 | -0.297 (inactive) | 1.45 (inactive) | 0.203 (inactive) | -0.416 (inactive) | -1.19 | -0.179 | -2.76 | -1.63 | 0.0607
NC(=O)[C@@H]1[C@H]2C(=O)O[C@H](c3ccccc3)[C@H](c3ccccc3)N2[C@H](c2ccccc2OCCO)[C@@]12C(=O)Nc1ccc(C#CCCO)cc12 | 0.553 | -0.464 | 0.155 | 0.947 | -0.0704 | -0.455 | 0.669 | -0.128 | 0.335 | 1 (inactive) | -0.335 | -3.21 (inactive) | -0.663 (inactive) | 0.299 (inactive) | -0.445 (inactive) | 0.837 | -0.0407 | -0.969 | 0.115 | -0.116
CC(C)(C)N1CC=CC23O[C@@H]4C=CCCOC(=O)C4[C@H]2C(=O)N(CCCO)[C@@H]3C1=O (stereo not given in full) | -1.89 | -1.75 | -0.491 | -1.66 | -0.103 | -0.464 | -0.754 | -0.292 | -1.96 | -0.0881 (inactive) | -0.213 | -2.5 (inactive) | -0.93 (inactive) | 0.451 (inactive) | -0.178 (inactive) | -1.33 | -0.23 | -0.253 | -0.663 | 0.398
CC(C)c1ccc(NN2C(C(O)c3ccccn3)C=CC3C(=O)N(c4ccccc4)C(=O)C32)cc1 (stereo not given) | 0.75 | 1.28 | 0.405 | 0.947 | 1.28 | 1.48 | 1.14 | 1.18 | 0.976 | -1.5 (inactive) | 1.01 | 0.0489 (inactive) | -0.997 (inactive) | 0.0501 (inactive) | 0.792 (inactive) | 0.608 | 0.46 | 1.55 | 2.09 | 1.98
COc1ccc([Si](C)(C)[C@H]2[C@H](CC(=O)N3CCC[C@H]3CO)O[C@@]3(C(=O)N(Cc4ccc(N5C(=O)c6cccc7cccc5c67)cc4)c4ccccc43)[C@@H]2C)cc1 | 1.7 | 1.17 | 1.18 | 0.864 | 1.07 | 1.21 | 0.285 | 1.48 | 0.682 | 0.0355 (inactive) | 0.213 | -3.73 (inactive) | 0.0403 (inactive) | 0.543 (inactive) | -0.594 (inactive) | 0.197 | 0.134 | 0.81 | 0.397 | 2.05
O=C1C[C@@](C(=O)O)(c2ccc([N+](=O)[O-])cc2)[C@@H](c2ccc(CO)cc2)N1CC12CC3CC(CC(C3)C1)C2 | 1.2 | 1.19 | 0.486 | 0.732 | 0.563 | -0.119 | 2.19 | 0.43 | 1.02 | -0.162 (inactive) | 0.319 | -5.13 (inactive) | -1.03 (inactive) | -0.322 (inactive) | 0.351 (inactive) | 0.791 | -0.0759 | 0.734 | 0.949 | 1.76
C=CCNC(=O)[C@@H]1[C@H]2C(=O)O[C@H](c3ccccc3)[C@H](c3ccccc3)N2[C@H](c2ccc(O)cc2)[C@@]12C(=O)Nc1ccc(C#CCCO)cc12 | 0.111 | -0.756 | 1.33 | -1.22 | -0.773 | -0.53 | -0.0797 | -0.836 | 1.24 | 1.05 (inactive) | 0.177 | -2.21 (inactive) | -0.661 (inactive) | 0.0384 (inactive) | -0.612 (inactive) | -0.955 | -0.153 | -1.05 | -0.106 | -0.736
COCCOC(=O)N1C(=O)[C@@]2(c3cc(C#CCNC(N)=O)ccc31)[C@H](C(N)=O)[C@H]1C(=O)O[C@H](c3ccccc3)[C@H](c3ccccc3)N1[C@@H]2c1ccc(OCCO)cc1 | -0.224 | 1.03 | 0.199 | 0.609 | 1.48 | 1.26 | -2.25 | 1.46 | 0.121 | -1.8 (inactive) | 0.601 | 0.166 (inactive) | 0.404 (inactive) | 0.631 (inactive) | -0.0727 (inactive) | 0.668 | 0.0219 | 0.532 | 1.26 | 1.63
COCCCNC(=O)[C@@]1(Cc2ccccc2)COC(c2ccc(OCCCO)cc2)=N1 | 2.66 | 1.21 | 0.953 | 1 | 0.645 | 0.986 | 0.814 | -1.07 | 0.509 | 0.272 (inactive) | 0.788 | -1.02 (inactive) | 0.211 (inactive) | -0.0808 (inactive) | 0.347 (inactive) | -0.207 | 0.263 | 0.673 | 0.878 | -0.795
